For assay [1], the target named is Cellular tumor antigen p53 (Homo sapiens) (UniProt P04637). In words: Primary qHTS for small molecule compounds that upregulate eGFP-tagged delta133p53alpha (in N-terminal) cells. (AID 2060322). Also: nearly all actives have a fitted effect of over 75% in size. Also: potency is read from the fitted curve at half-maximal effect.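 As to activation: series mostly up to about 56 µM; 0% = DMSO vehicle and 100% = reference activator.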 The conditions noted are these: NCI-H358 eGFP-delta133p53alpha fluorescence, 24 h; activation: hits give high values. The procedure, abridged: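 NCI-H358 cells pre-induced 24 h with 10 ng/ml doxycycline to express N-terminal eGFP-delta133p53alpha, then dosed 24 h at 37C without doxycycline; fixed, Hoechst-stained, GFP intensity by laser scanning cytometry, normalized to DMSO (0%) and 57.5 uM 5-azacytidine (100%).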

Assay [2] addresses Aldehyde dehydrogenase, mitochondrial (Homo sapiens) (UniProt P05091). As to the kind of experiment: qHTS for Inhibitors of the Aldehyde Dehydrogenase Family (ALDH2) Primary screen (AID 2061308).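 Also: plate controls were vehicle for no effect and reference inhibitor for full effect; nearly all actives have a fitted effect of over 55% in size.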 A general note: Quantitative high-throughput screening tests each substance at several concentrations.
Assay [3] concerns the target Retinaldehyde dehydrogenase 3 (Homo sapiens) (UniProt P47895). In words: qHTS for Inhibitors of the Aldehyde Dehydrogenase Family (ALDH1A3) Primary screen (AID 2061315). Also: potency is read from the fitted curve at half-maximal effect.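 As to activity change, negative = inhibition: plate controls were DMSO vehicle for no effect and reference inhibitor for full effect.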
Assay [4] is described as follows: BET inhibitor-based combinations targeting novel dependencies in MECOM-rearranged (r) AML: SET-2 cell line (AID 2202231). Also: nearly all actives have a fitted effect of over 35% in size. Also: potency is read from the fitted curve at half-maximal effect.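 As to viability: plate controls were DMSO treated cells for no effect and wells without cells for full effect.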 To be noted: SET-2 AML cells viability, CellTiter-Glo luminescence, 48 h; viability: hits give low values, concentration not given here. The procedure, abridged: (§1)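 Luminescent ATP readout (CellTiter-Glo) after 48 hr drug exposure gives viability. Curves span 11 concentrations and are normalized to DMSO and empty wells. Activity is reported as area under the curve and its Z-transform within each cell line.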
On the technique in general: Cellular ATP, detected with luciferase, serves as a proxy for viable cell number.

Assay [5] in a line: BET inhibitor-based combinations targeting novel dependencies in MECOM-rearranged (r) AML: OCI-AML3 cell line (AID 2202232). Also: nearly all actives have a fitted effect of over 35% in size. Also: potency is read from the fitted curve at half-maximal effect. To be noted: Potency: OCI-AML3 viability. The procedure, abridged: as §1
Assay [6] is described as follows: BET inhibitor-based combinations targeting novel dependencies in MECOM-rearranged (r) AML: MV-4-11 cell line (AID 2202233). Also: nearly all actives have a fitted effect of over 45% in size. Also: potency is read from the fitted curve at half-maximal effect. An outline of the steps: (§2)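 Luminescent ATP readout (CellTiter-Glo, 15 min at room temperature) after 48 hr drug exposure gave viability. Dose-response curves, normalized to DMSO and empty-well controls, were summarized as area under the curve and its mean-centred Z-score.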

A short description of assay [7]: BET inhibitor-based combinations targeting novel dependencies in MECOM-rearranged (r) AML: UCSD-AML1 cell line (AID 2202235). Also: nearly all actives have a fitted effect of over 40% in size. Also: potency is read from the fitted curve at half-maximal effect. An outline of the steps:
as §2

A short description of assay [8]: BET inhibitor-based combinations targeting novel dependencies in MECOM-rearranged (r) AML: AML-191 cell line (AID 2202236; also: nearly all actives have a fitted effect of over 35% in size; also: potency is read from the fitted curve at half-maximal effect). The procedure, abridged:
as §1

Assay [9] can be described thus: BET inhibitor-based combinations targeting novel dependencies in MECOM-rearranged (r) AML: HNT-34 cell line (AID 2202234). Also: nearly all actives have a fitted effect of over 35% in size. Also: potency is read from the fitted curve at half-maximal effect. The procedure, abridged: as §2
A short description of assay [10]: BET inhibitor-based combinations targeting novel dependencies in MECOM-rearranged (r) AML: AML-194 cell line (AID 2202237; also: nearly all actives have a fitted effect of over 40% in size; also: potency is read from the fitted curve at half-maximal effect). The procedure, abridged:
as §1

Assay [11] has as its target Retinaldehyde dehydrogenase 3 (Homo sapiens) (UniProt P47895). As to the kind of experiment: qHTS for Inhibitors of the Aldehyde Dehydrogenase Family (ALDH1A3) Confirmatory screens (AID 2061311). Also: potency is read from the fitted curve at half-maximal effect; nearly all actives have a fitted effect of over 60% in size.
For assay [12] the target is unchanged. As to the kind of experiment: qHTS for Inhibitors of the Aldehyde Dehydrogenase Family (ALDH1A3) Validation screen (AID 2061312). Also: nearly all actives have a fitted effect of over 45% in size. Also: potency is read from the fitted curve at half-maximal effect. As to activity change, negative = inhibition: % is scaled to controls: 0 for no effect and ±100 for the full control effect.

SMILES strings stand for the structures. Where “and” joins values, the source holds several entries; their conditions need not be identical. Identical values can stand only once. Inconclusive results are not listed. Values without a mark were called inactive. Calls of active or inactive are those of the source. Calls follow the shape of the dose curve; as a rule, active = well fitted curve in the direction sought with a large enough effect; inconclusive = small, poorly fitted or top-dose-only effect, or another doubt; inactive = no such curve, though single readings can be large; an effect the other way counts as inactive or inconclusive.

Cellular tumor antigen p53 (Homo sapiens), sequence (P04637 whole entry, looked up): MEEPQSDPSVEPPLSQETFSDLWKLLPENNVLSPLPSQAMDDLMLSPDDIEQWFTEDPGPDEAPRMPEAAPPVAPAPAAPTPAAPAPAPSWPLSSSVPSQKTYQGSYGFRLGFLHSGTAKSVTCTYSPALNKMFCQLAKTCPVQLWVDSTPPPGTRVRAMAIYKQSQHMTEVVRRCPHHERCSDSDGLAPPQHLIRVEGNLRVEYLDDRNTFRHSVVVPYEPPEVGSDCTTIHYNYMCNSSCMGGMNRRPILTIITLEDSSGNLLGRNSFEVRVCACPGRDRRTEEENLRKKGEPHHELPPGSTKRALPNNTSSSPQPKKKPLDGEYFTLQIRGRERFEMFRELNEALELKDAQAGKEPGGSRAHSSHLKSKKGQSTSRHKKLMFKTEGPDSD

As for `CC(N[C@H]1C[C@H]1c1ccccc1)c1ccc2c(c1)OCCO2` (stereo partly specified), the activation in assay [1] was -13.9% and -18.6%. Further, the Potency result in assay [2] and in [3] was “inactive” each time.
As usually defined, the viability is a read-out of living cells in per cent, often relative to untreated cells. Regarding `COc1cc(C)[nH]c(=O)c1CNC(=O)c1c(C)n([C@H](C)C2CCOCC2)c2ccccc12`, the activation in assay [1] is -8.11%. Besides, the Potency entry in assay [2], in assay [3], in assay [5], in [6], in assay [7] and in assay [8] was “inactive” in each case. For the same compound, the viability in assay [4] was 113%.
Regarding `COC1CC(OC2CCC3(C)C(=CCC4C3CCC3(C)C(C(C)OC5OC(COC6OC(CO)C(O)C(O)C6O)C(O)C(O)C5O)CCC43O)C2)OC(C)C1OC1OC(C)C(O)C(OC)C1O` (stereo unspecified), in assay [1], the activation is 5.34%. Further, the Potency entry in [2] and in assay [3] was “inactive” each time.
Take `COC[C@]12CN(C)C3C4[C@H](OC)[C@H]1C3(C(OC)C[C@H]2O)[C@H]1C[C@@]2(O)[C@H](OC(=O)c3ccccc3)[C@@H]1[C@]4(O)[C@@H](O)[C@@H]2OC` (stereo partly specified): the activation in assay [1] is -0.333%. The Potency entry in assay [2] and in assay [3] was “inactive” throughout.
Regarding `O=C(NCC1CCOCC1)c1cnc(Nc2ccc(Cl)cc2Cl)nc1C(F)(F)F`, the activation in assay [1] was -5.35% and 9.55%. Besides, the Potency entry in assay [2], in assay [3], in assay [5], in assay [9] and in [10] was “inactive” each time. Also, the viability in [4] is 97.9%. Moreover, the Potency in [6] is 14800 nM (active).
Consider `O=C(Oc1ccc([N+](=O)[O-])cc1)N1CCC(C(O)(c2ccc3c(c2)OCO3)c2ccc3c(c2)OCO3)CC1`, for which the activation in assay [1] is 9.18% and -1.67%. Moreover, the Potency entry in assay [2], in assay [3], in assay [6], in assay [7] and in [8] was “inactive” throughout.
Consider `CC(C)[C@]12O[C@H]1[C@@H]1O[C@]13[C@]1(O[C@H]1C[C@H]1C4=C(CC[C@@]13C)C(=O)OC4)[C@@H]2O`, for which the Potency in [1] was 269 nM (active); in [4], 59 nM (active); in assay [5], 29.5 nM (active); in assay [9] it was 74.2 nM (active); in [7] it was 41.7 nM (active); in assay [8] it was 37.2 nM (active). Moreover, in assay [10], the Potency was 46.8 nM (active). Moreover, the Potency entry in assay [2] and in [3] was “inactive” each time.
`CN(N=O)c1ccc(O)c(O)c1`: in assay [1], the activation was -30.1%. In addition, the Potency in assay [11] was 12700 nM (active).
Regarding `COc1ccc2c3c([nH]c2c1)C(C=C(C)C)N1C(=O)C2CCCN2C(=O)C1C3` (stereo unspecified), in assay [1], the activation is -3.82%. For the same compound, the Potency result in assay [2] and in assay [3] was “inactive” each time.
Regarding `CCOC(=O)Nc1ccc(NCc2ccc(F)cc2)cc1N`, the activation in assay [1] is -10.3% and -0.955%. Also, the Potency entry in assay [2], in [8] and in assay [10] was “inactive” throughout. For the same compound, the viability in assay [4] was 102%.
`O=C(O)CNC(=O)c1c(O)c2ccccc2n(Cc2ccccc2)c1=O`: the activation in assay [1] is -9.57% and 9.82%. Also, the Potency entry in assay [2], in assay [3], in assay [6], in assay [9] and in assay [8] was “inactive” each time.
As to `CNc1ccc2oc(C[C@H]3O[C@@]4(CC[C@H]3C)O[C@H](C(C)C(=O)c3ccc[nH]3)[C@H](C)C[C@H]4C)nc2c1C(=O)O` (stereo partly specified), the Potency in assay [1] was 19000 nM (active); in [12], 14100 nM (active); in [3], 11200 nM (active).
For the compound `COc1ccc(N(C(=O)Oc2c(C)cccc2C)c2ccnc(Nc3ccc(N4CCN(C)CC4)cc3)n2)c(OC)c1`, in assay [1], the activation is -14.2%. For the same compound, the Potency result in [2], in [3] and in assay [10] was “inactive” throughout. Also, in [4], the viability is 117%. Besides, the Potency in [5] was 5900 nM (active); in assay [8] it was 2630 nM (active).
For `Clc1ccc(N2C[C@H]3CC[C@@H](C2)N3)nn1`, the activation in assay [1] is -0.333%. Besides, the Potency result in assay [3] was “inactive”.
In the case of `CNC(=O)c1ccc(N2C(=S)N(c3ccc(C#N)c(C(F)(F)F)c3)C(=O)C23CCC3)cc1F`, the activation in assay [1] was 38.4% and -8.11%. Moreover, the Potency result in assay [2], in assay [3] and in assay [8] was “inactive” in each case. Besides, the viability in assay [4] was 101%.
Take `CC(=O)OC[C@]12C[C@H](OC(=O)CC(C)C)C(C)=C[C@H]1O[C@@H]1[C@H](O)[C@@H](OC(C)=O)[C@@]2(C)[C@@]12CO2`: the Potency in assay [1] is 82.8 nM (active). Moreover, the Potency entry in assay [2] and in assay [3] was “inactive” in each case.
As to `Cc1cc(SCc2sc(-c3ccc(C(F)(F)F)c(F)c3)nc2C)ccc1OCC(=O)O`, the activation in assay [1] is -16% and 31%. The Potency result in assay [2], in assay [3] and in assay [7] was “inactive” in each case.
In the case of `C[C@H]1O[C@@H](O[C@H]2[C@@H](O)C[C@H](O[C@H]3[C@@H](O)C[C@H](O[C@H]4CC[C@@]5(C)[C@H](CC[C@@H]6[C@@H]5CC[C@]5(C)[C@@H](C7=CC(=O)OC7)CC[C@]65O)C4)O[C@@H]3C)O[C@@H]2C)C[C@H](O)[C@@H]1O`, the activation in assay [1] was 5.34%. The Potency entry in assay [2] and in [3] was “inactive” in each case.
`COCC1OC(=O)c2coc3c2C1(C)C1=C(C3=O)C2CCC(=O)C2(C)CC1O` (stereo unspecified): in [1], the activation is -7.63%. Moreover, the Potency result in assay [2] and in assay [3] was “inactive” each time.
Regarding `FC(F)(F)c1ccc(N2CCNCC2)nc1Cl`, the activation in assay [1] was -26.3%. The Potency result in assay [12] and in assay [3] was “inactive” in each case.
Consider `C=CC(C)(O)CC/C=C(\C)C(=O)O[C@H]1[C@H](O)[C@@H](CO)O[C@@H](OC(=O)[C@]23CCC(C)(C)CC2C2=CCC4[C@@]5(C)CC[C@H](O[C@@H]6O[C@H](CO[C@@H]7OC[C@H](O)[C@H](O)[C@H]7O[C@@H]7OC[C@@H](O)[C@H](O)[C@H]7O)[C@@H](O)[C@H](O)[C@H]6O)C(C)(C)C5CC[C@@]4(C)[C@]2(C)CC3)[C@@H]1OC1OC(C)C(O[C@@H]2OC[C@@H](O)[C@H](O[C@@H]3OC[C@@H](O)[C@H](O)[C@H]3O)[C@H]2O)C(O)C1O` (stereo partly specified), for which the activation in [1] is -6.87%. In addition, the results for the activity change, negative = inhibition in assay [2] and in assay [3] were 12% [at 11.2 µM] and 3.26% [at 11.2 µM], respectively.
Take `CCC(C)/C=C(C)/C=C/C1=CC2=C(Cl)C(=O)C(C)(OC(C)=O)C(=O)C2=CO1` (stereo unspecified): in assay [1], the activation is -16%. The Potency entry in [3] was “inactive”.
As to `CN(C)CCN(C)CCc1ccc(Cl)c(Cl)c1`, the activation in assay [1] is 12%. Besides, the viability in assay [4] is 103%. Also, the Potency entry in assay [5], in assay [6], in assay [9], in assay [7] and in assay [10] was “inactive” each time.

The values above are taken from PubChem BioAssay (NCATS).
